Test results as given in PubChem BioAssay.
“And” between values parts separate entries of the source, which are not always exact repeats. Equal values may be shown once. The source made the active and inactive calls.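 The calls were made as follows, unless noted: active = thallium flux through the channel raised or lowered by more than 3 SD from vehicle-only wells, actives on both sides; inactive = the rest.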

How the values were obtained:
[1] = P. berghei load reduction in hepatocytes – cell-based, HepG2, luciferase luminescence, HepG2 viability, primary screen (AID 624349; in the data active = parasite load remaining mostly below about 12%, no sharp cut-off; inactive = mostly above about 10%;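 also: 100% = mean of DMSO negative control wells on the same plate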); conditions: P. berghei liver stage in HepG2, luciferase luminescence, concentration not given here; parasite load remaining: stronger effect = lower value; viability: measured here: HepG2 viability without parasites
[2] = signal quenchers or enhancers, Cy5 substrate/SSB – biochemical, NIH Clinical Collection, E. coli SSB, artefact control for HCV NS3 helicase inhibitor project (AID 743268; call rule not given here); conditions: Cy5-oligo bound E. coli SSB, fluorescence interference
[3] = system: Hepatitis C virus NS3 helicase; experiment: blockers of NS3h binding to DNA – biochemical, fluorescence polarization, NIH Clinical Collection, primary screen (AID 743270; call rule not given here); conditions: NS3 helicase binding to Cy5-dT15 DNA, stronger effect = higher value, concentration not given here
[4] = target: Single-stranded DNA-binding protein (Escherichia coli (strain K12)) (UniProt P0AGE0); experiment: SSB-ssDNA binding inhibitors – biochemical, fluorescence polarization, NIH Clinical Collection, counter-screen for HCV NS3 helicase inhibitor project (AID 743271; in the data active = inhibition above about 28%); conditions: E. coli SSB-DNA binding, stronger effect = higher value, concentration not given here
[5] = compounds distorting NS3 helicase fluorescence signal – biochemical, NIH Clinical Collection, artefact control for HCV NS3 helicase inhibitor project (AID 743272; call rule not given here;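 also: HCV NS3 helicase with a Cy5 labelled single stranded DNA probe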); conditions: fluorescence interference counterscreen, HCV NS3 helicase assay; stronger effect = lower value
[6] = modulation of C. elegans fzo-1 (AID 1259413; call rule not given here;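 also: fzo-1 mutant C. elegans worms in liquid wells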); conditions: C. elegans fzo-1 modulator screen, mean read-out; stronger effect = higher value
[7] = viability loss with induced miR-34 in A549 – imaging, A549 dox-inducible miR-34, nuclei and caspase counts, primary screen (AID 1347080;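 active = compounds whose cell count with miR-34 switched on is under 0.7 times the count with it off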); conditions: A549 miR-34 inducible, Hoechst nuclei count, 48 h
[8] = MELAS cybrid and Rieske KO viability enhancers – cell-based, MELAS cybrids, Rieske KO mouse fibroblasts, CellTiter-Glo, primary screen (AID 1508586;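 active = mean z-score across replicates of 1.96 or higher in either the MELAS or the Rieske mutant cell line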;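 also: z relative to plate mean and SD of compound and empty wells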); conditions: low glucose
F380Y = experiment: BK channel mutant inhibitors and activators – cell-based, U2OS BacMam, thallium flux, beta subunits, selectivity assay, profiling panel (AID 1259406); conditions: U2OS BacMam BK variants, at 30 µM;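 also: initial slope of Thallos dye fluorescence rise after thallium is added; log ratio against the mean of 0.3% DMSO vehicle wells on the same plate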
F380Y/beta1 = experiment: as above; conditions: U2OS BacMam BK variants, at 30 µM
F380Y/beta2Delta = experiment: as above; conditions: U2OS BacMam BK variants, at 30 µM
F380Y/beta4 = experiment: as above; conditions: U2OS BacMam BK variants, at 30 µM
[9] = target: Calcium-activated potassium channel subunit alpha-1 (Homo sapiens) + Leucine-rich repeat-containing protein 26 (Homo sapiens) (UniProt Q12791+Q2I0M4); experiment: as above; conditions: U2OS BacMam BK variants, F380Y/Slo1WT/gamma1, at 30 µM
R275C = experiment: as above; conditions: U2OS BacMam BK variants, at 30 µM
R275C/beta1 = experiment: as above; conditions: U2OS BacMam BK variants, at 30 µM
R275C/beta2Delta = experiment: as above; conditions: U2OS BacMam BK variants, at 30 µM
R275C/beta4 = experiment: as above; conditions: U2OS BacMam BK variants, at 30 µM
R275C/Slo1WT/beta2 = experiment: as above; conditions: U2OS BacMam BK variants, at 30 µM
[10] = stronger effect = lower value, cell number ratio, induced over uninduced
[11] = measured here: relative caspase fold change +Dox/-Dox
[12] = measured here: total cells with miR-34 induction, stronger effect = lower value
[13] = measured here: total cells without miR-34 induction
[14] = MELAS cybrid survival, CellTiter-Glo 48 h, stronger effect = higher value
[15] = Rieske KO mouse fibroblast survival, CellTiter-Glo 72 h

Chain of Calcium-activated potassium channel subunit alpha-1 (Homo sapiens) + Leucine-rich repeat-containing protein 26 (Homo sapiens) (Q2I0M4 whole entry, looked up, one chain of several): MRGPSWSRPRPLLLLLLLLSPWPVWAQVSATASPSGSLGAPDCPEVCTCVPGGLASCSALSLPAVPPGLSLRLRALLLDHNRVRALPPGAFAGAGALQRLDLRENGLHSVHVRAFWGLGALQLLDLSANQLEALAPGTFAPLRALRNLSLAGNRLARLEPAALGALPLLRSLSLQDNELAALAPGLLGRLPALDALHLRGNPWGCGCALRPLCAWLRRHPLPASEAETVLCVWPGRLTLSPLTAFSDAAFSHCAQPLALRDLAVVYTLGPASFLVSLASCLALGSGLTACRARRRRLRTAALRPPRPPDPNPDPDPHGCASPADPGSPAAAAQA

CCC(C)n1ncn(-c2ccc(N3CCN(c4ccc(OCC5COC(Cn6cncn6)(c6ccc(Cl)cc6Cl)O5)cc4)CC3)cc2)c1=O (centres undefined)
0.947 and 1.02: z-score [8, 15]
1.39 and 1.62: fold change [7, 11]
7130 and 11200: cell count [7, 13]
5650 and 9680: cell count [7, 12]
59.8% and 65%: viability [1]
inactive: parasite load remaining [1] 26.8% and 13.6% | fluorescence ratio [2] 0.99 | inhibition [3] 2.77% | inhibition [4] -1.64% | fluorescence ratio [5] 1 | mean signal [6] 270 | fold change [7, 10] 0.793 and 0.866 | z-score [8, 14] -0.416 and -0.441 | log fold change Tl+ flux (F380Y) 0.0299 | log fold change Tl+ flux (F380Y/beta1) 0.0346 | log fold change Tl+ flux (F380Y/beta2Delta) -0.00576 | log fold change Tl+ flux (F380Y/beta4) 0.0111 | log fold change Tl+ flux [9] 0.0139 | log fold change Tl+ flux (R275C) -0.015 | log fold change Tl+ flux (R275C/beta1) 0.0149 | log fold change Tl+ flux (R275C/beta2Delta) 0.0172 | log fold change Tl+ flux (R275C/beta4) -0.00424 | log fold change Tl+ flux (R275C/Slo1WT/beta2) 0.0617

C=CCc1ccc(O)c(-c2ccc(O)c(CC=C)c2)c1
active: log fold change Tl+ flux (F380Y) 0.306 | log fold change Tl+ flux (F380Y/beta1) 0.643 | log fold change Tl+ flux (F380Y/beta2Delta) 0.34 | log fold change Tl+ flux (F380Y/beta4) 0.501 | log fold change Tl+ flux [9] 0.418 | log fold change Tl+ flux (R275C/beta1) 0.387 | log fold change Tl+ flux (R275C/beta2Delta) 0.524 | log fold change Tl+ flux (R275C/beta4) 0.697 | log fold change Tl+ flux (R275C/Slo1WT/beta2) 0.149
8192 and 9270: cell count [7, 12]
0.74: z-score [8, 15]
1.37 and 0.714: fold change [7, 11]
inactive: parasite load remaining [1] 18.8% | fluorescence ratio [2] 0.94 | inhibition [3] 5.94% | inhibition [4] 5.29% | fluorescence ratio [5] 0.94 | mean signal [6] 216 | fold change [7, 10] 0.989 and 0.916 | z-score [8, 14] -0.24 | log fold change Tl+ flux (R275C) 0.0538
8280 and 10100: cell count [7, 13]
70.3%: viability [1]

CCCCc1nc(Cl)c(CO)n1Cc1ccc(-c2ccccc2-c2nnn[nH]2)cc1
inactive: parasite load remaining [1] 81.8% and 40.5% | fluorescence ratio [2] 1.01 | inhibition [3] -1.19% | inhibition [4] 2.21% | fluorescence ratio [5] 0.93 | mean signal [6] 250 | fold change [7, 10] 0.917 and 0.788 | z-score [8, 14] -0.447 | log fold change Tl+ flux (F380Y) -0.0174 | log fold change Tl+ flux (F380Y/beta1) 0.0224 | log fold change Tl+ flux (F380Y/beta2Delta) -0.000818 | log fold change Tl+ flux (F380Y/beta4) 0.0154 | log fold change Tl+ flux [9] 0.0245 | log fold change Tl+ flux (R275C) -0.0209 | log fold change Tl+ flux (R275C/beta1) 0.00988 | log fold change Tl+ flux (R275C/beta2Delta) 0.0215 | log fold change Tl+ flux (R275C/beta4) 0.039 | log fold change Tl+ flux (R275C/Slo1WT/beta2) -0.0136
76.8% and 103%: viability [1]
-1.13: z-score [8, 15]
2.6 and 1.84: fold change [7, 11]
9420 and 8200: cell count [7, 12]
10300 and 10400: cell count [7, 13]
